# Measurements: PubChem BioAssay AID1986 (Sanford-Burnham Center for Chemical Genomics, 2009)
# The campaign covered roughly 290,000 compounds. About 890 (0.31%) were called active. Cut-off read from the data, not from the text of the source: active = inhibition mostly above about 52% (no sharp cut-off); inactive = mostly below about 76%. For the sample, actives were picked, then their nearest neighbours and some compounds at random.
# Experiment: cell-free HIV fusion peptide-binding blockers – biochemical, uHTS, fluorescence dequenching, primary screen (AID 1986)
# Settings: 30 min, stronger effect = higher value
# [1] = measured here: repeat confirmation average inhibition, at 18.6 µM
SMILES,inhibition (at 20 µM),inhibition [1] [%]
COc1ccccc1C(CNc1nc(C(F)(F)F)nc2ccccc12)N(C)C (configuration not stated),1.8% (inactive),
COc1ccccc1/C=C1\SC(=S)N(C(C(=O)O)c2ccccc2)C1=O (configuration not stated),30.1% (inactive),
CCc1ccc(CN(C(=O)COc2c(C)cccc2C)C2CCS(=O)(=O)C2)cc1 (configuration not stated),-0.3% (inactive),
COc1cc(N=Cc2c(O)c3ccccc3oc2=O)c(OC)cc1Cl,73.9% (active),196
Cc1c(OCC(=O)OC(C)(C)C)ccc2c3c(c(=O)oc12)CCC3,1.6% (inactive),
CCN(CC)c1ccc(/C=C2/SC(=O)N(C(C)C)C2=O)o1,2.5% (inactive),
CC(=O)C1=C(c2ccccc2)NC(=O)NC1c1cccs1 (configuration not stated),0.1% (inactive),
COc1ccc(CCN2CCCn3c2nc2c3c(=O)n(CC(C)C)c(=O)n2C)cc1OC,0.5% (inactive),
COc1ccc(/C=C2/SC(c3ccc(C)cc3)=NC2=O)cc1OC,0.3% (inactive),
CC(=O)NN1C(=O)c2ccccc2NC1c1ccc(N(C)C)cc1 (configuration not stated),-0.9% (inactive),
N#C/C(=C/c1ccc(-c2ccc(S(N)(=O)=O)cc2)o1)c1nc2ccccc2s1,149% (inactive),
COc1ccccc1-c1nnc(SCC(=O)N2CCC(C)CC2)o1,-1.2% (inactive),
Cc1ccc(NC(=O)c2cc([N+](=O)[O-])ccc2NCc2cccnc2)cc1,-0.6% (inactive),
CCOc1cc(N2CCOCC2)c(OCC)cc1NC(=O)COC(=O)c1cc2ccccc2cc1O,-0.9% (inactive),
N#C/C(=C\c1ccc(-c2nc3ccccc3s2)o1)C(N)=O,2.1% (inactive),
COC(=O)c1sc2ncn(N)c(=O)c2c1C,-0.5% (inactive),
COc1ccc2sc(/C=C/c3ccccc3O)[n+](C)c2c1,69.1% (active),88.7
COc1ccc(CNC(=O)Cn2nc(C(F)(F)F)cc2C)cc1,-0.1% (inactive),
COc1cc(N2CCCC2)c(OC)cc1/C=C1/NC(=S)NC1=O,121% (active),
Cc1c(C(=O)OCC(=O)N(C)c2ccccc2)oc2ccccc12,1.2% (inactive),
Cc1cc(Sc2nc(N)ncc2[N+](=O)[O-])ncn1,-1.5% (inactive),
CC(C)OCCCNC(=O)NC12CC3CC(CC(C3)C1)C2,1.1% (inactive),
Cc1ccc(OCc2cc(C(=O)N(C)CC3CCOCC3)no2)cc1C,-2% (inactive),

SMILES,inhibition (at 20 µM),inhibition [1] [%]
CC1CCN(Cc2c(O)ccc3c2O/C(=C\c2ccco2)C3=O)CC1,56.7% (active),90.4
O=C(NC(=S)Nc1ccccc1[N+](=O)[O-])c1ccccc1,-2.2% (inactive),
CC(C)(C)n1nc2c(c1NC(=O)Cc1cccc3ccccc13)CS(=O)C2 (configuration not stated),-1.8% (inactive),
CCC1=NN2C(=N)/C(=C\c3cccn3-c3ccc(C)c(C)c3)C(=O)N=C2S1,35.7% (inactive),
O=C(NN1C(=O)/C(=C/C=C/c2ccccc2)SC1=S)c1ccncc1,16.6% (inactive),
O=C(COc1ncnc2ccccc12)Nc1cc([N+](=O)[O-])ccc1Cl,-0.3% (inactive),
COc1cc(/C=C2/C(=O)NN(c3cccc(Cl)c3)C2=O)cc(Br)c1O,102% (active),95.1
COc1cc([N+](=O)[O-])ccc1N1C(=O)CC(Sc2nccc(C)n2)C1=O (configuration not stated),-1% (inactive),
Cc1cc(N2CCCC2)ccc1/C=C1/C(=O)N(C)C(=S)N1C,9.5% (inactive),
N#CC1=C(N)n2c(s/c(=C\c3cccs3)c2=O)=C(C#N)C1c1cccs1 (configuration not stated),74.8% (active),
O=C(O)c1ccc(-n2ncc3c2/C(=C/c2cccc([N+](=O)[O-])c2)CC3)cc1,66.7% (active),
CN(C)c1ccc(/C=N/N(CCO)C2=NS(=O)(=O)c3ccccc32)cc1,159% (inactive),
CCOc1ccc(CC(=O)Nc2cc(=O)n(C)c(=O)n2C)cc1,1.4% (inactive),
CC(C)(C)C(=O)Nc1cccc(-c2nc3ccccc3[nH]2)c1,1.3% (inactive),
Cc1cc2c(cc1S(=O)(=O)N(C)Cc1ccccc1)OCC(=O)N2,-2% (inactive),
O=C(Nc1nc(-c2ccco2)c(-c2ccco2)s1)C1CCC1,63.8% (active),
CCCCCC/C(C)=C1/SC(=S)NC1=O,24.4% (inactive),
O=C(C[n+]1ccc(C(=O)NCc2ccccc2)cc1)c1ccc(Cl)cc1,1.3% (inactive),
Cc1ccc(S(=O)(=O)N/N=C/c2cc([N+](=O)[O-])ccc2O)cc1[N+](=O)[O-],17.1% (inactive),
COc1ccccc1NC(=O)N(Cc1cc2cc(OC)c(OC)cc2[nH]c1=O)CC1CCCO1 (configuration not stated),-1.5% (inactive),
CC(C)(C)C(=O)NC(=S)Nc1ccccc1C(N)=O,-0.3% (inactive),
CN(c1ccccc1)c1ccc(/C=C(\CCC(=O)O)c2nc3ccccc3s2)cc1[N+](=O)[O-],65% (active),
Cc1ccc(-c2nn(CCC(=O)O)cc2/C=C\C(=O)c2ccc(Br)cc2)cc1,48.6% (inactive),

SMILES,inhibition (at 20 µM),inhibition [1] [%]
COc1cc(/C=C2/C(=N)N3N=C(C)SC3=NC2=O)ccc1OS(=O)(=O)c1ccc(C)cc1,13.4% (inactive),
O=C(NCCCc1ccccc1)[C@@H]1Cc2ccccc2CN1,-0.5% (inactive),
COc1cc(N2CCCC2)c(OC)cc1/C=C(/C#N)c1ccc(F)cc1,15.6% (inactive),
O=C(O)c1ccc(/C=C2\CCCc3c2nc2ccccc2c3C(=O)O)cc1,4.2% (inactive),
COCCN(CCOC)Cc1c(O)ccc2c1O/C(=C\c1ccco1)C2=O,50.4% (active),78.9
O=C(N/N=C/c1sc2ccccc2c1O)c1cccc2ccccc12,34.1% (inactive),
COc1cc(N2CCCC2)c(OC)cc1/C=C(/C#N)c1ccc(Br)cc1,-0.2% (inactive),
O=C(N/N=C/c1cc([N+](=O)[O-])cc([N+](=O)[O-])c1O)/C(=C\c1cccs1)NC(=O)c1ccccc1,65% (active),
O=C(O)c1ccc2c3c(cccc13)C(=O)N(c1ccccc1)C2=O,24.2% (inactive),
O=C(CCN1CCc2ccccc2C1)c1ccc2c(c1)OCCO2,1.4% (inactive),
CCOC(=O)c1cnc2c(N=Nc3ccccc3)c(N)nn2c1N,-0.1% (inactive),
CN(C)c1ccc(O)c2c1CC1CC3[C@@H](N(C)C)C(=O)C(C(N)=O)=C(O)[C@]3(O)C(=O)C1=C2O (some centres not stated),54% (inactive),4.9
OCC[n+]1ccc(/C=C/c2c[nH]c3ccccc23)cc1,53% (active),
CCOC(=O)c1ccc2c(c1)C1C=CCC1C(C(=O)O)N2 (configuration not stated),66.5% (inactive),40.8
CCOC(=O)c1c(CC(C)C)csc1/N=C/C1=C(O)CCCC1=O,21.5% (inactive),
CCc1nnc(NC(=O)C2Cc3ccccc3C(=O)O2)s1 (configuration not stated),-3.6% (inactive),
Cn1nc(C(F)(F)F)cc1-c1ccc(S(N)(=O)=O)s1,2.8% (inactive),
COc1cccc(/C=N/NC(=S)Nc2cccc(C(=O)O)c2)c1O,7.9% (inactive),
Cc1snc(SCc2cccc(Cl)c2)c1C#N,-1.1% (inactive),
CCN(CC)c1ccc2cc(/C(N)=N/NC(=O)c3cccs3)c(=O)oc2c1,99.5% (active),53.8
O=C(N/N=C/c1ccc([N+](=O)[O-])o1)c1cn(-c2ccccc2)nc1-c1ccc(Cl)cc1,64% (active),
N#C/C(=C\c1ccc(C(=O)O)cc1)c1nc2sc3c(c2c(=O)[nH]1)CCCC3,103% (active),
COc1cc(/C=C2\C(=O)ON=C2c2ccccc2)cc(OC)c1OC,1.4% (inactive),
